Measured values taken from publication PMC9911399, “Two distinct binding modes provide the RNA-binding protein RbFox with extraordinary sequence specificity”.
Where a chain is given by its changes, count along the chain named. The full ranking holds about 16,000 sequences; the median of “ka relative to ugcaugu” is about 0.0091, and the highest 2% start at about 0.032. For the sample, the highest values were picked, then their nearest neighbours and some sequences at random.

T1: RBFOX1 RRM (Homo sapiens, UniProt Q9NWB1 109-208)
T1 sequence: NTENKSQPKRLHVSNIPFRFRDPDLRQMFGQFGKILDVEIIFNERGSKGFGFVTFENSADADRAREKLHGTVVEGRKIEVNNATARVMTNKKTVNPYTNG

B1: UCAUCUG (DNA:RNA)
RNA: GGGAGACCGGAAUUCAGAUUGUCCUCAUCUGUUAAAUCCCGUCGUAGCCACCA
DNA 1: CAATCTGAATTCCGGTCTCCC
DNA 2: TGGTGGCTACGACGGGATT
B2: GAGUUUA (DNA:RNA)
RNA: B1 RNA with U25G, C26A, A27G, C29U, G31A
DNA 1: CAATCTGAATTCCGGTCTCCC
DNA 2: TGGTGGCTACGACGGGATT
B3: ACUCUUU (DNA:RNA)
RNA: B1 RNA with U25A, A27U, U28C, C29U, G31U
DNA 1: CAATCTGAATTCCGGTCTCCC
DNA 2: TGGTGGCTACGACGGGATT
B4: AGGUCUA (DNA:RNA)
RNA: B1 RNA with U25A, C26G, A27G, G31A
DNA 1: CAATCTGAATTCCGGTCTCCC
DNA 2: TGGTGGCTACGACGGGATT
B5: GAGAGUC (DNA:RNA)
RNA: B1 RNA with U25G, C26A, A27G, U28A, C29G, G31C
DNA 1: CAATCTGAATTCCGGTCTCCC
DNA 2: TGGTGGCTACGACGGGATT
B6: CGGAAUC (DNA:RNA)
RNA: B1 RNA with U25C, C26G, A27G, U28A, C29A, G31C
DNA 1: CAATCTGAATTCCGGTCTCCC
DNA 2: TGGTGGCTACGACGGGATT
B7: CCGAGUC (DNA:RNA)
RNA: B1 RNA with U25C, A27G, U28A, C29G, G31C
DNA 1: CAATCTGAATTCCGGTCTCCC
DNA 2: TGGTGGCTACGACGGGATT
B8: CCGGAUC (DNA:RNA)
RNA: B1 RNA with U25C, A27G, U28G, C29A, G31C
DNA 1: CAATCTGAATTCCGGTCTCCC
DNA 2: TGGTGGCTACGACGGGATT
B9: GAGUCUC (DNA:RNA)
RNA: B1 RNA with U25G, C26A, A27G, G31C
DNA 1: CAATCTGAATTCCGGTCTCCC
DNA 2: TGGTGGCTACGACGGGATT
B10: CGGGAUC (DNA:RNA)
RNA: B1 RNA with U25C, C26G, A27G, U28G, C29A, G31C
DNA 1: CAATCTGAATTCCGGTCTCCC
DNA 2: TGGTGGCTACGACGGGATT
B11: CAUGGAC (DNA:RNA)
RNA: GGGAGACCGGAAUUCAGAUUGUCCCAUGGACUUAAAUCCCGUCGUAGCCACCA
DNA 1: CAATCTGAATTCCGGTCTCCC
DNA 2: TGGTGGCTACGACGGGATT
B12: CUAAAAA (DNA:RNA)
RNA: B11 RNA with A26U, U27A, G28A, G29A, C31A
DNA 1: CAATCTGAATTCCGGTCTCCC
DNA 2: TGGTGGCTACGACGGGATT
B13: GGAGUAG (DNA:RNA)
RNA: B11 RNA with C25G, A26G, U27A, G29U, C31G
DNA 1: CAATCTGAATTCCGGTCTCCC
DNA 2: TGGTGGCTACGACGGGATT
B14: UCGCUCC (DNA:RNA)
RNA: B1 RNA with A27G, U28C, C29U, U30C, G31C
DNA 1: CAATCTGAATTCCGGTCTCCC
DNA 2: TGGTGGCTACGACGGGATT
B15: UCGCUUG (DNA:RNA)
RNA: B1 RNA with A27G, U28C, C29U
DNA 1: CAATCTGAATTCCGGTCTCCC
DNA 2: TGGTGGCTACGACGGGATT
B16: UCGUCGC (DNA:RNA)
RNA: B1 RNA with A27G, U30G, G31C
DNA 1: CAATCTGAATTCCGGTCTCCC
DNA 2: TGGTGGCTACGACGGGATT
B17: UCGCUCG (DNA:RNA)
RNA: B1 RNA with A27G, U28C, C29U, U30C
DNA 1: CAATCTGAATTCCGGTCTCCC
DNA 2: TGGTGGCTACGACGGGATT
B18: GUCCUCG (DNA:RNA)
RNA: B1 RNA with U25G, C26U, A27C, U28C, C29U, U30C
DNA 1: CAATCTGAATTCCGGTCTCCC
DNA 2: TGGTGGCTACGACGGGATT
B19: UCCUCGC (DNA:RNA)
RNA: B1 RNA with A27C, U30G, G31C
DNA 1: CAATCTGAATTCCGGTCTCCC
DNA 2: TGGTGGCTACGACGGGATT
B20: UUCGUAA (DNA:RNA)
RNA: B11 RNA with C25U, A26U, U27C, G29U, C31A
DNA 1: CAATCTGAATTCCGGTCTCCC
DNA 2: TGGTGGCTACGACGGGATT
B21: GCGAAUA (DNA:RNA)
RNA: B1 RNA with U25G, A27G, U28A, C29A, G31A
DNA 1: CAATCTGAATTCCGGTCTCCC
DNA 2: TGGTGGCTACGACGGGATT
B22: AGCUUAC (DNA:RNA)
RNA: B11 RNA with C25A, A26G, U27C, G28U, G29U
DNA 1: CAATCTGAATTCCGGTCTCCC
DNA 2: TGGTGGCTACGACGGGATT
B23: UGACUUU (DNA:RNA)
RNA: B1 RNA with C26G, U28C, C29U, G31U
DNA 1: CAATCTGAATTCCGGTCTCCC
DNA 2: TGGTGGCTACGACGGGATT
B24: CAUGUCC (DNA:RNA)
RNA: B11 RNA with G29U, A30C
DNA 1: CAATCTGAATTCCGGTCTCCC
DNA 2: TGGTGGCTACGACGGGATT
B25: CUAGAAU (DNA:RNA)
RNA: B11 RNA with A26U, U27A, G29A, C31U
DNA 1: CAATCTGAATTCCGGTCTCCC
DNA 2: TGGTGGCTACGACGGGATT
B26: UAGUAGC (DNA:RNA)
RNA: B11 RNA with C25U, U27G, G28U, G29A, A30G
DNA 1: CAATCTGAATTCCGGTCTCCC
DNA 2: TGGTGGCTACGACGGGATT
B27: UAGCCCG (DNA:RNA)
RNA: B1 RNA with C26A, A27G, U28C, U30C
DNA 1: CAATCTGAATTCCGGTCTCCC
DNA 2: TGGTGGCTACGACGGGATT
B28: UCCUAGC (DNA:RNA)
RNA: B1 RNA with A27C, C29A, U30G, G31C
DNA 1: CAATCTGAATTCCGGTCTCCC
DNA 2: TGGTGGCTACGACGGGATT
B29: UAGCUUG (DNA:RNA)
RNA: B1 RNA with C26A, A27G, U28C, C29U
DNA 1: CAATCTGAATTCCGGTCTCCC
DNA 2: TGGTGGCTACGACGGGATT
B30: UAGCUCC (DNA:RNA)
RNA: B11 RNA with C25U, U27G, G28C, G29U, A30C
DNA 1: CAATCTGAATTCCGGTCTCCC
DNA 2: TGGTGGCTACGACGGGATT
B31: UAGCUCG (DNA:RNA)
RNA: B1 RNA with C26A, A27G, U28C, C29U, U30C
DNA 1: CAATCTGAATTCCGGTCTCCC
DNA 2: TGGTGGCTACGACGGGATT

Molecular target: T1, RBFOX1 RRM
Assay: EMSA; HiTS-Eq, 1 nM pool, 10 min; buffer printed only for the single-RNA assays: 10 mM Tris pH 7.5, 150 mM NaCl, 3.4 mM EDTA, 0.001% NP-40, 30 C
Conditions: tags: His6 N-terminal (pET28a); label: 5' 32P
Outline: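 A pool of RNA with 7 randomized nucleotides, 5′-radiolabelled and with DNA-annealed flanks, was equilibrated at 1 nM for 10 min in 50 µL with purified RbFox RRM, wild type or mutant, across increasing protein concentrations. Free RNA was separated by 8% native PAGE, excised, reverse-transcribed, barcoded by PCR and sequenced. Relative association constants were obtained from read-count changes of each RNA species versus the control reaction and normalised to the cognate motif.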

Binder	binding signal
B1	0.00773 KA relative to UGCAUGU
B2	0.00687 KA relative to UGCAUGU
B3	0.00357 KA relative to UGCAUGU
B4	0.00527 KA relative to UGCAUGU
B5	0.0183 KA relative to UGCAUGU
B6	0.0233 KA relative to UGCAUGU
B7	0.0112 KA relative to UGCAUGU
B8	0.0104 KA relative to UGCAUGU
B9	0.032 KA relative to UGCAUGU
B10	0.0318 KA relative to UGCAUGU
B11	0.00577 KA relative to UGCAUGU
B12	0.000629 KA relative to UGCAUGU
B13	0.0152 KA relative to UGCAUGU
B14	0.0108 KA relative to UGCAUGU
B15	0.0368 KA relative to UGCAUGU
B16	0.0113 KA relative to UGCAUGU

Binder	binding signal
B17	0.0321 KA relative to UGCAUGU
B18	0.0155 KA relative to UGCAUGU
B19	0.00514 KA relative to UGCAUGU
B20	0.00742 KA relative to UGCAUGU
B21	0.0051 KA relative to UGCAUGU
B22	0.00674 KA relative to UGCAUGU
B23	0.0147 KA relative to UGCAUGU
B24	0.00562 KA relative to UGCAUGU
B25	0.00687 KA relative to UGCAUGU
B26	0.0177 KA relative to UGCAUGU
B27	0.0123 KA relative to UGCAUGU
B28	0.0075 KA relative to UGCAUGU
B29	0.0445 KA relative to UGCAUGU
B30	0.00512 KA relative to UGCAUGU
B31	0.0341 KA relative to UGCAUGU
